{
  "source": "PubChem BioAssay (NCATS)",
  "note": "Where “and” joins values, the source holds several entries; their conditions need not be identical. Equal values may be shown once. Inconclusive results are not listed. Values without a mark were called inactive. Calls of active or inactive are those of the source. The call rests on the fitted dose curve; in most records, active means well fitted inhibition curve with a large enough effect; inconclusive means small, poorly fitted or top-dose-only effect; inactive means flat fitted curve, though single readings scatter. On the % scale 0 is the no-effect control and ±100 the full control effect; potency means the concentration at half of the fitted maximal effect.",
  "data": [
    {"assay": "Primary qHTS for inhibitors of nuclear receptor binding SET domain protein 2 (NSD2) in an isogenic RCH-ACV NSD2 p.E1099K mutant (9B) (AID 1645876); further: nearly all actives have a fitted effect of over 70% in size", "conditions": "RCH-ACV NSD2 E1099K (9B) viability, CellTiter-Glo, 72 h; series mostly up to 44.9 µM; activity change, negative = viability loss: at the top concentration", "units": {"activity change, negative = viability loss": "%"}, "values": [
      {"smiles": "CCCCCNC(=O)N1CCC(CN(Cc2ccc(Cl)cc2)Cc2ccc([N+](=O)[O-])s2)C1", "note": "(centres undefined)", "activity change, negative = viability loss": -6.65},
      {"smiles": "COc1ccc2c(Oc3ccc(NC(=O)c4c(C)n(CC(C)(C)O)n(-c5ccccc5)c4=O)nc3)ccnc2c1", "activity change, negative = viability loss": -23.9},
      {"smiles": "O=C(CCCCCCC(=O)Nc1ccccc1)NO", "Potency": "94.4 nM (active) and 1.63 µM (active) and 662 nM (active)"},
      {"smiles": "O=C(CCN1CCN(C(=O)OCc2cc(Cl)cc(Cl)c2)CC1)c1ccc2[nH]c(=O)oc2c1", "Potency": "18.6 µM (active)"},
      {"smiles": "CCc1ccc(OCc2ccccc2C(=O)Nc2ccc3nc(C)cc(N)c3c2)cc1", "Potency": "2.63 µM (active)"},
      {"smiles": "COc1cc(N2CCC(N3CCN(C)CC3)CC2)ccc1Nc1ncnc(Nc2ccccc2S(=O)(=O)C(C)C)n1", "Potency": "6.49 µM (active) and 9.34 µM (active)"},
      {"smiles": "CS(=O)c1ccc(-c2nc(-c3ccc(F)cc3)c(-c3ccncc3)[nH]2)cc1", "note": "(centres undefined)", "Potency": "18.6 µM (active)"},
      {"smiles": "COc1cc(NC(=O)c2ccc(-c3ccc(Cl)cc3)o2)cc(OC)c1", "activity change, negative = viability loss": -22},
      {"smiles": "O=C1C[C@@H](c2ccc(O)cc2)Oc2cc(O)cc(O)c21", "activity change, negative = viability loss": -22.6},
      {"smiles": "COc1cc2ncnc(-n3nc(-c4ccccn4)nc3N)c2cc1OC", "Potency": "1.59 µM (active)"},
      {"smiles": "COc1cc2c(cc1OC)CN(CCc1ccc(NC(=O)c3cc(OC)c(OC)cc3NC(=O)c3cnc4ccccc4c3)cc1)CC2", "Potency": "inactive"},
      {"smiles": "Cc1c(NC(=O)c2ccc(C(C)(C)C)cc2)cccc1-c1cn(C)c(=O)c(Nc2ccc(C(=O)N3CCOCC3)cc2)n1", "activity change, negative = viability loss": -3.13},
      {"smiles": "CC(C)(C)NC(=O)Nc1cccc(Nc2ncc(F)c(NC(C)(C)CO)n2)c1", "Potency": "5.78 µM (active)"},
      {"smiles": "CCOC(=O)C1=C(N)Oc2ccc(Br)cc2C1C(C#N)C(=O)OCC", "note": "(centres undefined)", "Potency": "inactive"},
      {"smiles": "CC1(C)Cc2c(sc(NC(=S)NC(=O)c3ccccc3)c2C(=O)O)CO1", "activity change, negative = viability loss": -0.999},
      {"smiles": "COc1cccc2c1CCCC2CCCN1CCN(C2CCCCC2)CC1", "note": "(centres undefined)", "Potency": "20.9 µM (active)"},
      {"smiles": "CCOc1ccc(Nc2nc(-c3c(C)nc4ccccn34)cs2)cc1", "Potency": "0.183 µM (active)"},
      {"smiles": "CCCCCCCCCCCC1=C(O)C(=O)C=C(O)C1=O", "activity change, negative = viability loss": 2.36},
      {"smiles": "CC(C)(C)Cn1c(N)nc2ccc(-c3[nH]c(C(C)(C)C)nc3-c3ccc(F)cc3)nc21", "Potency": "2.9 µM (active) and 16.6 µM (active)"}
    ]}
  ]
}
